Screening data as filed in PubChem BioAssay.
Hits are enriched below; roughly 3.3% of the tested compounds scored in any of these assays.
Mcl-1 Bim block – human Bim-Mcl-1 interaction inhibition | Bead-based flow cytometry, Bim peptide-Mcl-1 binding | inhibition, % at 10 µM | Q07820 | 0.1% of 190,000 active; in the data active means inhibition above about 40%;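 further: 0% = no compound tracer wells and 100% = peptide blocker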
14-3-3 Bad inh – disrupts binding of bovine 14-3-3 zeta to phospho-Bad peptide; P63103; TR-FRET 14-3-3zeta/Dy647-pBad peptide displacement, 1 h; inhibition, % at 21.7 µM; 0.71% of 220,000 active; AID 781;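 active means inhibition above about 70%, limit read from the data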;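 further: 0% = full 14-3-3 plus peptide FRET controls and 100% = background without 14-3-3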
eIF4E-4G inh – blocks eIF4E binding to eIF4G. 0.37% of 220,000 active. TR-FRET eIF4E-eIF4GI(517-606) binding, 2 h. inhibition, % at 21.7 µM. P63073+Q04637;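 further: 0% = full FRET control wells and 100% = background wells lacking eIF4GI fragment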
Mcl1 Noxa PPI – Mcl-1/Noxa interaction inhibition. inhibition, % at 21.7 µM. AID 1022. TR-FRET Mcl-1/Noxa peptide binding, 2 h. Q07820. 1.5% of 220,000 active;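 active means compounds that cut the protein-peptide binding signal by more than 50% relative to plate controls in a single-dose test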;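 further: His-tagged Mcl-1 with rhodamine Noxa BH3 peptide and terbium anti-His antibody; 0% = Mcl-1 plus Noxa peptide wells and 100% = peptide-only wells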
p47phox inh – p47phox (human) inhibition; AID 1274; p47phox/p22phox peptide binding, fluorescence polarization, 2 h; inhibition, % at 24.7 µM; 0.53% of 220,000 active; P14598;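 further: 0% = p47phox with labelled peptide and 100% = labelled peptide alone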
Mcl1 Bid PPI – Mcl-1/Bid interaction inhibition. TR-FRET Mcl-1/Bid-Dy647 peptide binding, 1536-well. inhibition, % at 21.7 µM. Q07820. 0.97% of 220,000 active. AID 1021;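 active means compounds that cut the binding signal by more than half at the single screening dose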;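 further: His-tagged Mcl-1 with europium anti-His antibody binding Bid BH3 peptide; 0% = Mcl-1 plus peptide wells and 100% = peptide-only wells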
* hit, by the source's call; . = no result given; [ ] = another dose, or the depositor's remark.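 How the source made its calls, unless noted: active means inhibition above about 30% (limit read from the data); inactive means the rest.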

SMILES | Mcl-1 Bim block | 14-3-3 Bad inh | eIF4E-4G inh | Mcl1 Noxa PPI | p47phox inh | Mcl1 Bid PPI
Nc1c(C(=O)NCCN2CCOCC2)c2nc3ccccc3nc2n1Cc1ccco1 | 3.0 | -5.2 | -0.7 | 76.4* | -47.4 | -9.4
Nc1c(C(=O)NCCc2ccccc2)c2nc3ccccc3nc2n1CCN1CCOCC1 | 1.0 | 76.1*[fluorescence artefact?] | 25.8 | 15.2 | -27.6 | 76.9*
O=C(Cc1ccccc1)OCCNC(=O)c1cccnc1 | 92.0* | 70.6* | -4.2 | 12.9 | -8.4 | 47.3
Cc1ccc(OP(=O)(NC(C)c2ccccc2)Oc2ccc(C)cc2)cc1 (stereo unspecified) | -5.0 | -6.2 | -4.5 | 11.8 | -15.3 | -14.2
c1cc(C2N3CCCN2CC3)ccn1 (stereo unspecified) | . | -0.8 | -4.2 | -2.3 | -5.6 | -69.7
CCC(C)N1C(=O)/C(=C/c2ccc3c(c2)CCN3CCCCl)C(=O)NC1=S (stereo unspecified) | -4.0 | -3.6 | 6.0 | 101.2* | 37.6* | 39.1
COc1ccc2c(c1)NP(=S)(Oc1ccccc1)N2 (stereo unspecified) | . | 13.8 | 3.7 | 52.5* | 4.1 | -51.3
O=C(COC(=O)Cc1ccccc1)Nc1cccnc1Cl | 0.0 | 0.6 | -2.7 | -2.1 | 0.3 | -17.3
COc1ccc(CN2CCCCC2c2cccnc2)cc1C (stereo unspecified) | 2.0 | 55.1 | -8.4 | 13.4 | 2.2 | -8.2
O=C1NC(=O)C(=Cc2ccc(-c3cc(Cl)ccc3[N+](=O)[O-])o2)C(=O)N1 | -4.0 | 79.4* | 11.1 | 86.9* | -20.1 | 32.1
O=[N+]([O-])c1cc2c(cc1CNCCc1ccc3c(c1)OCO3)OCO2 | -5.0 | 15.3 | 0.9 | 20.2 | 5.2 | 56.4*
CC(=O)NN1C(=O)c2ccccc2NC1c1cccnc1 (stereo unspecified) | 2.0 | -2.1 | -1.1 | 9.1 | -11.9 | -10.2
O=C1NC(=O)C2=Cc3ccc(O)cc3OC2(O)N1 (stereo unspecified) | -1.0 | -5.6 | 4.2 | 11.4 | 1.4 | -26.9
Cn1c(O)c(/C=C/C=Nc2ccccc2)c(=O)n(C)c1=S | -4.0 | 4.7 | -0.7 | 70.0* | -266.9 | 55.5*
CN1CCC2(CC1)CC(NC=O)c1ccccc1O2 (stereo unspecified) | 2.0 | -0.2 | -0.1 | -0.3 | -4.5 | -9.8
O=C(O)CCn1cc(C=C2C(=O)NC(=S)NC2=O)c(-c2cccc(Cl)c2)n1 | 1.0 | 29.9 | 9.4 | 96.9* | 13.8 | 13.7
CCCCCCNC(=O)N[C@H](Cc1ccc(O)cc1)C(=O)NCCC[C@H]1CN2C(=NC[C@H]2CCC)N1CC1CCC1 | . | -11.1 | 55.8* | 18.0 | 59.9* | -45.0
NC(=O)Nc1ccc(C(=O)OCC(=O)Nc2ccc(Cl)cc2C(=O)c2ccccc2)cc1 | -5.0 | -3.2 | 2.3 | 18.9 | -3.3 | 3.7
COc1cccc(CN2CCCCC2c2cccnc2)c1 (stereo unspecified) | -1.0 | 81.3* | 12.5 | 28.7 | 1.9 | 37.8
Cc1nc2ccccc2c(=O)n1-c1ccncc1 | . | 7.0 | 0.7 | -15.3 | -5.4 | -32.8
O=C(c1ccc2c(c1)ncn2-c1ccc(F)cc1F)N1CCC2(CC1)OCCO2 | 0.0 | -16.5 | 1.1 | 9.9 | 42.9* | -0.7
CN1C(=O)CN=C(c2ccc(Cl)cc2)c2cc(Cl)ccc21 | -4.0 | 3.5 | 3.1 | 15.7 | 3.0 | 97.3*
Cc1nc2ccccc2c(=O)n1-c1ccc(F)cc1 | -2.0 | -4.9 | -12.8 | 9.9 | 32.3* | -1.3
c1ccc(CCN2CCC(N3CCN(c4ccccc4)CC3)CC2)cc1 | -2.0 | 14.7 | 7.5 | 11.4 | -14.3 | -15.7
O=[N+]([O-])c1ccccc1CNCCc1ccc(F)cc1 | 0.0 | 65.5 | 7.3 | 10.0 | -10.0 | 7.5
SMILES | Mcl-1 Bim block | 14-3-3 Bad inh | eIF4E-4G inh | Mcl1 Noxa PPI | p47phox inh | Mcl1 Bid PPI
Cc1cccc(-n2c(-c3ccccc3)nc3ccccc3c2=O)n1 | 0.0 | -3.2 | 2.9 | -7.4 | 1.2 | -30.0
Brc1ccccc1 | . | -0.1 | -10.3 | -15.3 | -6.7 | 82.5*
C=C1C2C[C@H](O)C(C)(C)[C@@]2(O)[C@H](O)C[C@]23C[C@@](C)(O)[C@H](CC[C@H]12)[C@H]3OC(C)=O (stereo partly specified) | 1.0 | 92.9*[fluorescence artefact?] | 2.1 | 4.2 | -3.4 | -9.9
CCC1CCCCN1CC(=O)c1ccc(OC(F)F)cc1 (stereo unspecified) | -6.0 | 7.7 | 0.9 | 5.4 | -2.4 | -20.3
O=C1NC(=O)C(=Cc2ccc(-c3ccccc3[N+](=O)[O-])o2)C(=O)N1 | . | 9.6 | -6.3 | 21.0 | 0.0 | -71.2
CCCCCCNC(=O)N[C@@H](Cc1ccc(O)cc1)C(=O)NCCC[C@H]1CN2C(=NC[C@H]2C)N1CC1CCC1 | . | -6.0 | 8.2 | 0.3 | 1.5 | -62.0
Cc1nnc2n1-c1ccc(Cl)cc1C(c1ccccc1)=NC2 | -2.0 | -0.6 | 1.4 | -1.6 | -6.5 | 2.0
CN1C(=O)C(=Cc2cc([N+](=O)[O-])ccc2N2CCCCC2)C(=O)N(C)C1=O | -1.0 | -6.2 | -2.5 | 4.1 | 9.4 | -16.9
C=CCNC(=O)c1c(N)n(Cc2ccco2)c2nc3ccccc3nc12 | -1.0 | 6.3 | 9.3 | 57.3* | -26.2 | -9.9
O=C(O)CCn1cc(C=C2C(=O)NC(=O)NC2=O)c(-c2ccc(Br)cc2)n1 | -1.0 | -10.1 | 4.6 | 44.6 | -3.5 | -59.6
CN1C(=O)C(=Cc2sc(=O)n(-c3ccccc3)c2N2CCCCC2)C(=O)N(C)C1=O | . | -4.6 | -5.9 | -5.1 | 82.6* | 96.7*
CCc1n[nH]c(CCN)n1 | . | -7.8 | 2.3 | 9.5 | 12.7 | 9.3
